Screening data deposited in PubChem by several laboratories.
Rows were chosen to be rich in hits. Some 10% of all compounds tested hit in one or more screens of this group.
HCT116 bCat-KO = primary screen for growth suppressors in beta-catenin knockout HCT116 cells (colon tumor, human); viability, % at 10 µM; HCT116 beta-catenin knockout viability, CellTiter-Glo, 60 h; hits give low values; 1.5% of 140,000 active;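 active means viability at or under a set limit, the compound median less 4 SD, cut at about 6% in these data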
L major viab = Leishmania major promastigote growth inhibition, primary screen. Leishmania major promastigotes, resazurin fluorescence viability. inhibition, % at 10 µM. 9% of 200,000 active. AID 1063, 2008; in the data active means inhibition above about 50%;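 further: promastigotes grown with compound for 44 hours at 28 °C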
INS promoter inh = inhibitors of insulin promoter-driven GFP, primary screen, imaging, TRM-6 cells (human fetal islet line), eGFP reporter, cell count; reporter expression induced with tamoxifen; inhibition, % at 2 µM; 0.9% of 130,000 active;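 active means inhibition above the mean plus 3 SD, with well images judged a real hit on visual review, cut at about 60% in these data, passing the limit was not always enough; inconclusive means inhibition over the cutoff but images rejected on review; inactive means inhibition not above the cutoff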
p97 inhibitor = inhibitors of human p97 ATPase, primary screen, biochemical; AID 1481, 2009; 0.42% of 220,000 active; Transitional endoplasmic reticulum ATPase (Homo sapiens), P55072; inhibition, % at 8 µM; recombinant p97 ATPase, Kinase-Glo ATP luminescence, 3 h; in the data active means inhibition above about 15%
Target sequence (P55072 whole entry, looked up): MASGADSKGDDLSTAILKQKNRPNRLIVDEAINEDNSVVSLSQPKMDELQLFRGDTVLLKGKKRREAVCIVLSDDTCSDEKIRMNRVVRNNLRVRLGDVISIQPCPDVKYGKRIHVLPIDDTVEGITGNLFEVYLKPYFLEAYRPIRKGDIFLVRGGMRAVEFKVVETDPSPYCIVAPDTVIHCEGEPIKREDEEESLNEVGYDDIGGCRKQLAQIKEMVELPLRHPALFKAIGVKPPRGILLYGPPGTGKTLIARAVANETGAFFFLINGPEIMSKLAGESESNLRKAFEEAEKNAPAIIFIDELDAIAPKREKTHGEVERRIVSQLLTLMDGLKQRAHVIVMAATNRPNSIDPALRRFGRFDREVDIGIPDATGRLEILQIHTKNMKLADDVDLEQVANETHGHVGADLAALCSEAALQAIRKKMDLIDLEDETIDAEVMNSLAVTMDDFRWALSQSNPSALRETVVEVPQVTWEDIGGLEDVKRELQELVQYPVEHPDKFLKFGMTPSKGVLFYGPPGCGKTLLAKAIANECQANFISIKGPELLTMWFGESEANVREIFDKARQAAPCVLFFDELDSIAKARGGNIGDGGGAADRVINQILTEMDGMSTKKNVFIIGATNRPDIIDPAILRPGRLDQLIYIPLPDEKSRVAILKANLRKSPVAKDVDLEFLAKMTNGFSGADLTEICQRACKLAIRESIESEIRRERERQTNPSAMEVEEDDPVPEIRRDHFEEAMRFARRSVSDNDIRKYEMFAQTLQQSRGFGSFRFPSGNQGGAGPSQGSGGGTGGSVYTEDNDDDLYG
ROMK mod = ROMK potassium channel modulators, primary screen, cell-based, thallium flux, MLSMR library; ATP-sensitive inward rectifier potassium channel 1 (Homo sapiens), P48048; Tet-inducible ROMK, thallium flux fluorescence; actives lie on both sides; B-score at 10 µM; 2% of 130,000 active; AID 1918, 2009;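 active means signal ratio slope over the read window, or its plate-corrected B-score, at least 3 SD from the plate mean, either direction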;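 further: B-score of the F/F0 ratio slope over 7 to 12 s after thallium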
PTEN del growth = growth suppression of PTEN-null HCT116, primary screen, cell-based, CellTiter-Glo. HCT116 PTEN-null viability, 60 h; hits give low values. viability, % at 10 µM. 1.2% of 140,000 active. AID 827, 2007;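 active means viability at or below a set limit, 4 SD under the median of all tested compounds, cut at about 3.7% in these data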;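 further: PTEN knockout HCT116 line with beta catenin targeted HCT116 as companion control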
ROMK hit retest = ROMK channel modulator hit retest, confirmation, cell-based, thallium flux, duplicate, resupplied hits. shares compounds with ROMK mod. fluorescence ratio; hits give low values. normalized thallium flux (F/F0 slope) at 10 µM. 54% of 3,000 active. AID 1917, 2009;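 active means Flux at 10 µM at least 3 SD below or above vehicle control mean in one or both replicates; inconclusive means no clear call, values can overlap the other calls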
Of the large screens only hits and unclear results are named; the others gave an inactive call (follow-up assays come after a bar, where shown).

O=C(NCc1ccccc1)c1ccc(S(=O)(=O)N2CCCC2)cc1	none (no result: ROMK mod)
Cn1c(=O)c(C(=O)CN2CCCCCC2)c(N)n(Cc2ccccc2)c1=O	none (no result: HCT116 bCat-KO, INS promoter inh, PTEN del growth)
Cc1cccc(COCC(Cc2ccccc2)N2CCN(C(=O)c3ccc(Cl)c(Cl)c3)CCC2=O)c1 (centres undefined)	ROMK mod -2.6 | ROMK hit retest 0.06
CC(=O)c1c(C)c(C)c2n1CCn1c(C)ccc1-2	none (no result: HCT116 bCat-KO, L major viab, INS promoter inh, ROMK mod, PTEN del growth)
COc1ccc(-c2nc(-c3ccc(NC(=O)c4ccncc4)cc3)no2)cc1OC	none (no result: INS promoter inh, ROMK mod) | ROMK hit retest inactive
CN(/N=C/c1cccnc1)c1cnn(-c2ccc(F)c(Cl)c2)c(=O)c1Cl	L major viab 68, ROMK mod 1.7 | ROMK hit retest inactive
NC(=O)[C@@H]1CCCN1Cc1nc(-c2ccccc2)no1	none (no result: HCT116 bCat-KO, INS promoter inh, PTEN del growth)
CCOC(=O)N1CCN(S(=O)(=O)c2ccc(C(=O)Nc3nnc(CSC)o3)cc2)CC1	none (no result: INS promoter inh)
CCN(Cc1cc(=O)n2ccsc2n1)c1cccc2ccccc12	none (no result: INS promoter inh, ROMK mod)
C/C=C/c1ccc(OCC(=O)OCc2csc(Nc3ccc(C)cc3)n2)c(OC)c1	ROMK mod -2.6 | ROMK hit retest 0.065
COc1ccc(OC)c(C2CC(c3c(-c4ccccc4)c4cc(Cl)ccc4[nH]c3=O)=NN2S(C)(=O)=O)c1 (centres undefined)	HCT116 bCat-KO 0.6, PTEN del growth 0.5 (no result: ROMK mod) | ROMK hit retest inconclusive
COC(=O)[C@@]1(Cc2ccc(F)cc2)[C@H]2c3cc(C(=O)N4CCCC4)n(CCc4ccc(O)c(O)c4)c3C[C@H]2CN1C(=O)c1ccccc1	L major viab 100 | ROMK hit retest inconclusive
Cc1nnc(NC(=O)CCC(=O)N2CCN(CCOc3cccc4ccccc34)CC2)s1	none (no result: HCT116 bCat-KO, L major viab, INS promoter inh, ROMK mod, PTEN del growth)
O=C(Nc1ccccc1)c1cccc(S(=O)(=O)NCc2ccco2)c1	none (no result: ROMK mod)
COCCNC(=O)/C(C#N)=C/c1ccc(OC(=O)c2cccs2)c(OC)c1	ROMK mod -4.36 (no result: HCT116 bCat-KO, PTEN del growth) | ROMK hit retest 0.044
CCn1c(C)cs/c1=N\C(=S)Nc1ccccc1C	ROMK mod 3.2 (no result: INS promoter inh) | ROMK hit retest inactive
O=C1c2cccc3c(N4CCCCC4)ccc(c23)C(=O)N1CCO	ROMK mod -5.3 | ROMK hit retest 0.0348
CC1(C)CC(=O)C(C=NCC2CCN(C(=O)Nc3ccc(Cl)c(Cl)c3)CC2)=C(O)C1	none (no result: ROMK mod)
CCc1ccc(-c2nc(CSCC(=O)N3CCN(c4ncccn4)CC3)c(C)o2)cc1	none (no result: INS promoter inh, ROMK mod) | ROMK hit retest 0.064
Cc1ccc(C)c(-c2csc(N)c2C(=O)OC(C)C)c1	ROMK mod 2.7 | ROMK hit retest inactive
CC(NC(=O)CSc1nnc(-c2cccc(S(=O)(=O)N3CCCCC3)c2)o1)C12CC3CC(CC(C3)C1)C2 (centres undefined)	L major viab 96, ROMK mod -3.8 | ROMK hit retest 0.066
Cc1cccc(C)c1-n1c(C)cc(/C=N/NC(=O)CSc2ncccn2)c1C	none (no result: ROMK mod)
COc1ccc(NC(=O)CN(C)S(=O)(=O)c2ccccc2)cc1	none
CCCCNC(=O)/C(C#N)=C/c1ccc(F)cc1F	ROMK mod -7.75 (no result: HCT116 bCat-KO, INS promoter inh, PTEN del growth) | ROMK hit retest 0.046
CCCC(=O)Nc1sc(C)c(-c2ccc(C(C)CC)cc2)c1C#N (centres undefined)	none (no result: ROMK mod)
O=C(Nc1cccc(N=Cc2cc(Cl)cc(Br)c2O)c1)c1ccco1	ROMK mod 4.08 | ROMK hit retest 0.114
COc1ccc(C(=O)CSc2[nH]c(=O)cc(C(F)(F)F)c2C#N)cc1	none (no result: HCT116 bCat-KO, L major viab, INS promoter inh, ROMK mod, PTEN del growth) | ROMK hit retest 0.068
COc1cccc(C(=O)N(C)c2nnc(-c3ccncc3)s2)c1	none (no result: ROMK mod) | ROMK hit retest inactive
CC(C)(C)c1ccc(NC(=O)Nc2ccc(OCC(=O)N3CCOCC3)cc2)cc1	none (no result: HCT116 bCat-KO, PTEN del growth)
Cc1ccc(NC(=O)c2ccccc2O)cc1	none (no result: ROMK mod) | ROMK hit retest 0.065
Oc1ccc(C=Nc2ccc(N3CCOCC3)cc2)c(O)c1	none (no result: INS promoter inh, ROMK mod)
O=[N+]([O-])c1cccc(-c2nc(-c3cccs3)c(-c3cccs3)[nH]2)c1	none (no result: ROMK mod)
O=C(NCc1ccccc1)Nc1cccn(Cc2ccccc2)c1=O	none (no result: INS promoter inh)
Cc1ccc([N+](=O)[O-])cc1N/C=C1\CCCCC1=O	none (no result: HCT116 bCat-KO, INS promoter inh, PTEN del growth)
O=C(Nc1cccc(N=Cc2cc(Br)cc(Br)c2O)c1)c1ccco1	none (no result: INS promoter inh, ROMK mod) | ROMK hit retest 0.11
COCCOC(=O)/C(=C\c1cc(C(C)(C)C)c(O)c(C(C)(C)C)c1)C(C)=O	none (no result: HCT116 bCat-KO, L major viab, INS promoter inh, ROMK mod, PTEN del growth) | ROMK hit retest 0.061
CCC(C)(C(=O)NC1CCCCC1)N(CC1CCCO1)C(=O)Cc1cccs1 (centres undefined)	ROMK mod -7.8 (no result: HCT116 bCat-KO, INS promoter inh, PTEN del growth) | ROMK hit retest inactive
COc1ccc(C(=O)n2nc(C)cc2Nc2ccccc2)cc1	ROMK mod 1.8 | ROMK hit retest inconclusive
Cc1cc(C(=O)Cn2nc(C(=O)O)c3ccccc3c2=O)c(C)n1-c1ccc(F)cc1	none
CCc1ccc(-n2c(SCC(=O)N3Cc4ccccc4CC3C(=O)O)nnc2-c2ccncc2)cc1 (centres undefined)	none (no result: HCT116 bCat-KO, L major viab, INS promoter inh, ROMK mod, PTEN del growth)
CN(C)CCNC(=O)c1scc2c1CCCC2	none (no result: HCT116 bCat-KO, L major viab, INS promoter inh, ROMK mod, PTEN del growth) | ROMK hit retest inactive
CC(C)CN(Cc1cc(=O)oc2cc3c(cc12)CCCC3)CC(C)C	none (no result: HCT116 bCat-KO, L major viab, INS promoter inh, ROMK mod, PTEN del growth)
COc1ccccc1C1(CCNC(C)c2cccs2)CCOC(C(C)C)C1 (centres undefined)	none (no result: HCT116 bCat-KO, L major viab, INS promoter inh, ROMK mod, PTEN del growth) | ROMK hit retest 0.0412
Cc1ccc(-c2nn(-c3ccccc3)cc2CSC(=N)N)cc1	HCT116 bCat-KO 1.1, L major viab 100, PTEN del growth 1.0 (no result: ROMK mod) | ROMK hit retest 0.052
Cc1sc(NC(=O)CCCC(=O)O)c(C#N)c1C	none (no result: ROMK mod) | ROMK hit retest inactive
COc1ccc(-c2nc(CN3CCC(C(=O)N4CCc5ccccc54)CC3)c(C)o2)cc1OC	none (no result: INS promoter inh, ROMK mod) | ROMK hit retest inconclusive
O=C(NCCNC(=O)c1cc(OCC(F)(F)F)ccc1OCC(F)(F)F)Nc1cccc(C(F)(F)F)c1	none (no result: ROMK mod)
Oc1c(Br)cc(Br)cc1C=Nc1ccc2c(c1)OCO2	ROMK mod 3.41 | ROMK hit retest 0.113
CCOC(=O)N1CCN(c2nc(N(c3ccccc3)c3ccccc3)nc(-n3ccnc3)n2)CC1	none (no result: HCT116 bCat-KO, L major viab, INS promoter inh, PTEN del growth)
COc1ccc(N=Cc2oc3ccc4ccccc4c3c2O)cc1	ROMK mod -3.5 (no result: HCT116 bCat-KO, PTEN del growth) | ROMK hit retest 0.053
Cc1ccc(CN2C3CCCC2CC(NC(=O)c2ccc(C)cc2)C3)cc1 (centres undefined)	L major viab 81, ROMK mod -2.7 (no result: HCT116 bCat-KO, INS promoter inh, PTEN del growth) | ROMK hit retest 0.056
Oc1c(CN2CCCCC2)cc(COCc2ccccc2)c2cccnc12	HCT116 bCat-KO 1.7, L major viab 100, ROMK mod -4.5, PTEN del growth 2.2 | ROMK hit retest inactive
O=C(O)CCN1C(=O)CC(N2C(=O)/C(=C/c3ccc(Cl)cc3)SC2=S)C1=O (centres undefined)	ROMK mod -2 | ROMK hit retest 0.044
